# Hit rate of the full screen: of about 16,000 compounds, about 2,600 (16%) were called active. Roughly 20% stayed inconclusive and do not appear here. The list is a sample of the results. Unmarked numbers belong to inactive results. Calls follow the shape of the dose curve; as a rule, active = well fitted curve in the direction sought with a large enough effect; inconclusive = small, poorly fitted or top-dose-only effect, or effect the other way; inactive = no such curve, though single readings can be large or run the other way.
# Target: Cytochrome P450 2D6 (Homo sapiens) (UniProt P10635)
# Assay: Cytochrome panel assay with activity outcomes
# Settings: recombinant CYP, pro-luciferin dealkylation, luminescence, p450-cyp2d6; series mostly up to 57.1 µM; activity, negative = inhibition: at the top concentration
# % is scaled to controls: 0 for no effect and ±100 for the full control effect.
# Sequence of Cytochrome P450 2D6 (Homo sapiens) (P10635 whole entry, looked up): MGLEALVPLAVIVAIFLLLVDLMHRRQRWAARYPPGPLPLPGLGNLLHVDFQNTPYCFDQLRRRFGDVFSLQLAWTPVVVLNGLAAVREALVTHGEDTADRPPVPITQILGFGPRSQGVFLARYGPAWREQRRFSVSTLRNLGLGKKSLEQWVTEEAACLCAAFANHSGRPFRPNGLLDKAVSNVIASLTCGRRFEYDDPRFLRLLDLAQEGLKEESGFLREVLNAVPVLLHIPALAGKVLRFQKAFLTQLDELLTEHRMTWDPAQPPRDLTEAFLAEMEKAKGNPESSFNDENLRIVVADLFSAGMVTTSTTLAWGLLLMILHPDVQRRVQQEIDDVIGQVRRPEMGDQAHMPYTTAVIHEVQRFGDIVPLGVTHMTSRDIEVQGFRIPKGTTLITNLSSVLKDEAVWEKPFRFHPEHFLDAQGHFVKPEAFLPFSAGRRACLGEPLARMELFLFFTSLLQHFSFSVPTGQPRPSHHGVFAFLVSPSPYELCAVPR
SMILES,"activity, negative = inhibition",AC50
COc1ccc(/C=C2/S/C(=N/N=C3\CC4CCC3(C)C4(C)C)NC2=O)cc1 (centres undefined),-4.41%,
Nc1nonc1-c1nc2ccccc2n1Cc1ccc(F)cc1Cl,0.412%,
COc1ccc(-n2ccnc2SCC(=O)Nc2ccccc2)cc1,,17.8 µM (active)
O=C(Nc1ccc(Cl)cc1C(F)(F)F)c1ccc(Cl)cc1,,0.282 µM (active)
O=c1ccc2cc(O)c(O)cc2o1,-4.53% [at 25.6 µM],
CSc1nsc(SC)c1C(=O)Nc1ccc(C)cc1,,10 µM (active)
CCOC(=O)CCN1C(=O)[C@H]2[C@H]3[C@H](O)[C@H](O)C/C(=N/OC[C@@H](O)COCc4ccco4)[C@H]3CC[C@@H]2C1=O,8.09% [at 11.4 µM],
O=c1cnc2cnc(N3CCOCC3)nc2n1C[C@H]1CCCO1,0.524%,
O=C(Oc1ccccc1)N1CCC[C@@]2(CCN(c3ncccn3)C2)C1,1.35%,
CCOC(=O)CSC1=C(C#N)C(C)C2=C(CCCC2=O)N1 (centres undefined),-12.6%,
CC1(C)[C@@H]2CC[C@]1(C)[C@@H](OC(=O)/C=C\c1ccccc1)C2,2.99% [at 11.4 µM],
CC[C@H](NC(C)C)[C@H](O)c1ccc(O)c(O)c1,,10 µM (active)
C=CCNC(=O)c1cccn1-c1ccsc1C(=O)OC,15.1%,
COc1ccc(Nc2nc(N3CCCCC3)c3ccccc3n2)cc1,,1.58 µM (active)
N#CCCn1c(=O)c(-c2cc(F)cc(F)c2)nc2cnc(OCc3ccccc3)nc21,-6.84%,
CO[C@@H]1COC(=O)C/C=C\[C@@H](C)[C@@H]2C=C[C@H](O)[C@@H](COC(=O)CCC[C@H]1C)O2,4.34% [at 11.4 µM],
C[C@@H]1/C=C\CC(=O)OC[C@H](C)C(=O)N2CCC[C@@H]2C(=O)OC1,7.63% [at 11.4 µM],
Cc1cc(C(=O)Nc2ccc(N3CCOCC3)cc2)c2ccccc2n1,,14.1 µM (active)
CCC(C)NS(=O)(=O)c1ccc(NC(=O)CCC2CCCCC2)cc1 (centres undefined),-5.09%,
O=C(NCCN1CCN(C(=O)C(c2ccccc2)c2ccccc2)CC1)C(=O)Nc1ccccc1,-10%,
CNc1ncnc2c1ncn2[C@H]1C[C@@H](OP(=O)(O)O)[C@H](COP(=O)(O)O)O1,2.01%,
CO[C@]1(NC(=O)[C@H](C(=O)O)c2ccc(O)cc2)C(=O)N2C(C(=O)O)=C(CSc3nnnn3C)CO[C@H]21,-2.15% [at 25.6 µM],

SMILES,"activity, negative = inhibition",AC50
COCCn1c(=O)c(-c2ccc(F)c(F)c2)nc2cncnc21,-7.07%,
O=C(CSc1ccc(Cl)cc1)Nc1ccc(N2CCN(C(=O)c3ccc(Cl)cc3)CC2)cc1,-21.1%,
COC(=O)[C@@]1(Cc2ccc(OC)cc2)[C@H]2c3cc(C(=O)N4CCCC4)n(CCn4cc([N+](=O)[O-])nc4C)c3C[C@H]2CN1C(=O)c1ccccc1,-0.835%,
CCCC[C@@H]1C[C@H]1C(NC(=O)c1cccs1)c1ccccc1C(F)(F)F (some centres undefined),2.19%,
CC(C)(C)C(=O)[C@H]1[C@H](c2ccccc2)[C@@]2(N=C(c3ccccc3)OC2=O)C2c3ccccc3C=NN21 (some centres undefined),-12.9%,
Cc1ccc(CSC(N)=Nc2ccccc2)cc1C,,0.794 µM (active)
COc1ccccc1CN1C(=O)c2ccncc2C1=O,-1.12%,
CCCS(=O)(=O)N1CCCC(C(=O)N2CCN(c3ccccc3)CC2)C1 (centres undefined),-9.13%,
CCCCc1ccc(-c2csc(/C(C#N)=C/c3ccc(C)o3)n2)cc1,-2.34%,
Cc1ccc2c(c1)N(CC(=O)NC1CCCc3ccccc31)C(=O)CO2 (centres undefined),,12.6 µM (active)
Cc1ccc2c(c1)[C@@H]1CN(C)CC[C@@H]1N2S(=O)(=O)c1ccc(F)cc1,,14.1 µM (active)
COc1ccc(NC(=O)N2CCC3(CC2)CCN(C(=O)c2cnccn2)CC3)cc1,-1.61%,
FC(F)(F)c1ccccc1-c1ccc2ncnc(NC3CCNCC3)c2c1,-19.2%,
O=C(Cc1ccccc1)NC(NCCc1ccccc1)C(Cl)(Cl)Cl (centres undefined),,14.1 µM (active)
CCn1c2ccc(Cl)cc2c2nc3ccccc3nc21,-11.3%,
CCOC(=O)CC(NC(=O)c1ccc(C)cc1)c1ccc(C)cc1 (centres undefined),-14.9%,
O=C(NCc1ccc2c(c1)OCO2)C1CC(c2cccc(Br)c2)=NO1 (centres undefined),,0.891 µM (active)
NC(=S)c1ccc[n+]([C@@H]2O[C@@H](COP(=O)([O-])OP(=O)(O)OC[C@@H]3O[C@@H](n4cnc5c(N)ncnc54)[C@@H](OP(=O)(O)O)[C@H]3O)[C@@H](O)[C@H]2O)c1,-0.503%,
N#C/C(=C\c1ccccc1)c1nc2ncccc2[nH]1,-21%,
S=c1nc(-c2ccccc2)oc2c1CCCC2,-16.9%,
O=C(Nc1ccccc1)N1CC[C@@]2(CCCN(C(=O)c3cnccn3)C2)C1,2.56%,
CCOC(=O)CSc1nnc(Cc2cc(=O)[nH]c(=O)[nH]2)n1-c1cccc(OC)c1,0.419%,

SMILES,"activity, negative = inhibition",AC50
COc1ccc(NC(=O)C2CCN(C(=O)c3cccs3)CC2)c(OC)c1,16.9%,
COc1ccccc1CNc1ccnc(-c2ccc(N(C)C)cc2)n1,,0.501 µM (active)
Cc1nn(S(=O)(=O)c2cccs2)c(C)c1Sc1ccc([N+](=O)[O-])cc1,,2.24 µM (active)
CCN(CC)S(=O)(=O)c1ccc(OC)c(NC(=O)c2cc([N+](=O)[O-])ccc2Cl)c1,7.36%,
Cn1c(=O)c2c(ncn2C[C@@H](O)CO)n(C)c1=O,0.0743% [at 25.6 µM],
Cc1ccc(C(=O)Nc2ccc(C(=O)/C=C/c3cccs3)cc2)cc1,17.8%,
CSCC[C@@H]1NC(=O)C/C=C\[C@@H](C)COC(=O)[C@@H](C)COC1=O,16.4% [at 11.4 µM],
C=CCOc1cccc(CNn2cn[nH]c2=S)c1,3.23%,
O=c1c(C=Nc2ccc(Oc3ccccc3)cc2)c[nH]n1-c1cccc(Cl)n1,-11.3%,
Cc1ccc(N(Cc2ccccc2)Cc2ccccc2)cc1,0.619% [at 11.4 µM],
Cc1ccccc1-c1ccc2ncnc(NC3CC3)c2c1,,7.94 µM (active)
CNc1nc(C)cc(C)c1S(=O)(=O)c1ccc(C)cc1,11.4%,
CCOC(=O)C1=C(CN2c3ccccc3CC2C)NC(=O)NC1c1ccccc1 (centres undefined),-19.8%,
CC(=O)Oc1ccc(C(c2ccc(OC(C)=O)cc2)c2ccccn2)cc1,-11.5% [at 25.6 µM],
CCOC(=O)N/N=C1/C[C@@H](O)[C@@H](O)[C@@H]2[C@@H]3C(=O)N(CC)C(=O)[C@H]3CC[C@@H]12,7.29% [at 11.4 µM],
COc1ccc(Oc2c(Cl)cnn(-c3ccccc3)c2=O)cc1,-3.24%,
CSc1nc2ccc3nc(NC(=O)c4cccs4)sc3c2s1,-24.7%,
CCN(CC)C(=O)CSc1nc(O)cc(=O)n1CC,-3.51%,
Cc1c(CCC(C)C)c(-n2ccnc2C)n2c(nc3ccccc32)c1C#N,-7.46%,
CS(=O)(=O)N1CCC2(CC1)CN(C(=O)Nc1ccccc1)C2,7.91%,
